TRPV1 agonist – activates the human vanilloid receptor TRPV1 | Q8NER1 | TRPV1-expressing cells, Fluo-8 calcium influx, agonist mode | activation, % at 8.33 µM | hit rate 0.19% among 320,000 | AID 540275; in the data active means activation above about 80%; inconclusive means between about 30% and that limit
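TRPV1-expressing cells were cultured overnight at 35.5C and loaded with Fluo-8 calcium dye for 40 to 90 min at room temperature. After a 10 s baseline, compound was added and calcium influx was read kinetically for 3 min (ex 480/em 520 nm).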
TRPV1 potentiator – potentiators of human vanilloid receptor 1 (TRPV1). Q8NER1. TRPV1-expressing cells, Fluo-8 calcium influx, capsaicin EC20 potentiation. potentiation, % at 8.33 µM. hit rate 0.02% among 320,000. AID 540277; in the data active means potentiation above about 80%; inconclusive means between about 30% and that limit
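Fluo-8 calcium influx in TRPV1-expressing cells, kinetic read (ex 480/em 520 nm). Compound added and read 3 min for agonist activity, followed by capsaicin at EC20 final and 2 min further read for enhancement.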
D1 antagonist – human D1 dopamine receptor antagonism | P21728 | HEK293 TREx D1 cells, calcium flux, dopamine EC80; active compounds read low | activity change, negative = inhibition, % at 10 µM | hit rate 3.2% among 360,000 | AID 504652; in the data active means activity change below about -30%
Target sequence (P21728 whole entry, looked up): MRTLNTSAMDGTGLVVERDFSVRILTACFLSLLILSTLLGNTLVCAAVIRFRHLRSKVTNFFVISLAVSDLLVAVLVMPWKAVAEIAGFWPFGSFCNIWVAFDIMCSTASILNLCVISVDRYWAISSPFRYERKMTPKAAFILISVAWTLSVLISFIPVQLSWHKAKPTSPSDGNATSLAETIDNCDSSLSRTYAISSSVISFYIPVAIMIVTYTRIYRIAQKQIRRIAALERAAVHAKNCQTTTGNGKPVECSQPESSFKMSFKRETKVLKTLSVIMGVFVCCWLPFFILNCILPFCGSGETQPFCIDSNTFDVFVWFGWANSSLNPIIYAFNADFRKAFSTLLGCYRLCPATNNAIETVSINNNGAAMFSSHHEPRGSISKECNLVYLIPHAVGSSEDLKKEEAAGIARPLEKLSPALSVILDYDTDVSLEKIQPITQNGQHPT
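Tetracycline-induced HEK293 Trex D1 cells, force-coupled to calcium, dye-loaded; compounds added and read 180 s, then EC80 dopamine added and calcium flux tracked kinetically another 180 s.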
D1 potentiator – potentiators of human D1 dopamine receptor; P21728; HEK293 TREx D1 cells, calcium flux, dopamine EC20 potentiation; potentiation, % at 10 µM; hit rate 0.036% among 360,000; AID 504651; in the data active means potentiation above about 30%
D1 agonist – human D1 receptor agonism; activation, % at 2 µM; HEK293 T-REx D1 cells, calcium flux, agonist mode; P21728; hit rate 1% among 360,000; in the data active means activation above about 30%
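Agonism was scored from calcium flux recorded over 180 s (1 read/s) after pintool compound addition, following a 10-cycle baseline. Cells were inducible force-coupled HEK293 TREx D1, plated overnight at 30 C and loaded with no-wash calcium dye.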
Of the large screens only hits and unclear results are named; the others gave an inactive call; ! = repeats disagree. Hits are enriched below; roughly 4.2% of the tested compounds scored in any of these assays.

Cc1cc(C(=O)N2CCCC(C(=O)c3ccc(Cl)cc3C)C2)no1 (stereo not given)	TRPV1 agonist inconclusive, D1 antagonist -35
COc1cccc(-c2ccc3c(N)c(C(=O)Nc4ccc(C)c(F)c4)sc3n2)c1	none (no result: TRPV1 agonist, TRPV1 potentiator)
CC(C)Cn1c(Cc2ccccc2)n[nH]c1=S	D1 antagonist -35, D1 agonist 33
Cc1ccc(-n2ncc3c(N4CCN(C)CC4)ncnc32)cc1	D1 antagonist -30 (no result: TRPV1 agonist, TRPV1 potentiator)
O=C(CN1CCC(n2nnc3cc(F)ccc32)CC1)NC1CCCCC1	none
COc1ccc(NC(=O)CN(C)C2CCCCC2)cc1Cl	D1 antagonist -45
COc1cccc(/C(O)=C/c2nc3ccc(C(=O)NCCc4cccc(C)c4)cc3[nH]c2=O)c1	D1 antagonist -40.6, D1 agonist 46.2
CCCSc1ncc(Cl)c(C(=O)Nc2scc(-c3ccc(C)cc3)c2C(=O)OCC)n1	none (no result: TRPV1 agonist, TRPV1 potentiator)
COc1ccc(C(=O)N2CCN(C(=O)C3COc4ccccc4O3)CC2)cc1OC (stereo not given)	none
O=C(Nc1ccc(Br)cc1)c1cc([N+](=O)[O-])cc([N+](=O)[O-])c1	D1 antagonist -37
Clc1cc2c(c(Cn3cnc4ccccc43)c1)OCOC2	none
CSc1nnc(N2C(=O)C(O)=C(C(=O)c3ccco3)C2c2ccc(F)cc2)s1 (stereo not given)	D1 agonist 128.0
O=C(c1ccccc1)C1CCN(C(=O)c2ccco2)CC1	D1 potentiator 59
C=C(C)CSc1nc2sc3c(c2c(=O)n1Cc1ccccc1)CC(C)(CC)OC3 (stereo not given)	none (no result: TRPV1 agonist, TRPV1 potentiator)
COC(=O)c1ccc(NC(=O)C2CCN(C(=O)c3ccc(F)cc3)CC2)cc1	none (no result: TRPV1 agonist, TRPV1 potentiator)
CN1CCc2c(sc3c2C(=O)NC(c2ccc(OC(=O)c4ccc(C(C)(C)C)cc4)cc2)N3)C1 (stereo not given)	D1 agonist 263 (no result: TRPV1 agonist, TRPV1 potentiator)
O=C(Nc1ccc(Br)cc1)C1CCN(C(=O)c2ccco2)CC1	none
COCCNC(=O)Cn1nc(N2CCN(c3ccccc3OC)CC2)ccc1=O	none (no result: TRPV1 agonist, TRPV1 potentiator)
COC(=O)c1cc(CSc2nc3ccc(C)cc3[nH]2)oc1C	D1 antagonist -47
COc1ccc(CCC(C)NCCc2ccc(Cl)cc2Cl)cc1 (stereo not given)	D1 agonist 51
Cc1cc(C)n2ncc(C(=O)NCCc3ccccc3)c2n1	D1 antagonist -33
COc1ccc(OC)c(-c2csc(N(Cc3ccco3)C(=O)c3ccco3)n2)c1	none
CN(C)C(=O)/C(=C/c1ccc(-c2cccc([N+](=O)[O-])c2)o1)NC(=O)c1ccccc1	D1 antagonist -56.0
Cc1c(-c2ccc(Cl)cc2)c(=O)oc2c(CN3CCOCC3)c(O)ccc12	none (no result: TRPV1 agonist, TRPV1 potentiator)
COc1cc(NC(=O)Cn2c(=O)nc(-c3ccccc3F)c3cc(Cl)ccc32)cc(OC)c1	none (no result: TRPV1 agonist, TRPV1 potentiator)
COc1ccc(CC(=O)Oc2ccc(C)cc2C)cc1	none
COc1ccc(C2=NN(S(C)(=O)=O)C(c3cn(-c4ccccc4)nc3-c3cccs3)C2)cc1 (stereo not given)	none (no result: TRPV1 agonist, TRPV1 potentiator)
O=C(O)CCC(=O)N1CCN(c2ccccn2)CC1	none
Cc1ccc(S(=O)(=O)c2cn(CC(=O)Nc3ccc4c(c3)OCO4)c3ccc(C)cc3c2=O)cc1	none (no result: TRPV1 agonist, TRPV1 potentiator)
COc1cccc(-n2c(=O)c3c(C)c(C(=O)N(C)C)sc3n(CC(=O)NCC3CCCO3)c2=O)c1 (stereo not given)	D1 antagonist -30.4
O=C(CCCCN1CCCCC1)c1ccc2c(c1)Cc1ccccc1-2	D1 antagonist -36.1, D1 agonist 30.7
COc1ccc(-c2cn[nH]c2C)cc1	D1 antagonist -36.5
O=C(CCCn1c(=O)c2sccc2n(Cc2c(F)cccc2Cl)c1=O)NCc1ccccc1	none (no result: TRPV1 agonist, TRPV1 potentiator)
O=C(CN1C(=O)C2C3C=CC(C3)C2C1=O)Nc1ccc(C(=O)O)cc1 (stereo not given)	D1 antagonist -30.0
COc1ccc(/C=C/C(=O)OCC(=O)c2ccc(S(=O)(=O)N3CCCCC3)cc2)cc1OC	D1 antagonist -54.6
CCN(CC)S(=O)(=O)c1nnc(NC(=O)COc2cccc(C)c2)s1	none (no result: TRPV1 agonist, TRPV1 potentiator)
COc1ccc(Cc2nc(-c3ccncc3)no2)cc1	none
O=C(NC(=O)c1ccccc1O)c1ccc(C(F)(F)F)cc1	D1 agonist 37
CCC(=O)N1c2ccccc2CC1C(=O)NCc1ccc(CC)cc1 (stereo not given)	none (no result: TRPV1 agonist, TRPV1 potentiator)
CCCCc1ccc(C(=O)Nc2ccc3nc(N(CC)CC)cc(C)c3c2)cc1	none (no result: TRPV1 agonist, TRPV1 potentiator)
Cc1nc2nc(SCC(=O)NCc3ccccc3)nn2c(C)c1Cc1ccccc1Cl	none (no result: TRPV1 agonist, TRPV1 potentiator)
CC(=O)c1c(C)[nH]c(C(=O)NC(C)c2ccccc2)c1C (stereo not given)	D1 antagonist -33
CC(=O)N1CCCc2cc(S(=O)(=O)N3CCCC(C(=O)Nc4cccc(Cl)c4C)C3)ccc21 (stereo not given)	D1 antagonist -44 (no result: TRPV1 agonist, TRPV1 potentiator)
CNC(=S)N1N=C(c2ccc(Br)cc2)CC1c1ccc(OC)cc1 (stereo not given)	none
Cc1nn(-c2ccccc2)nc1C(=O)Nc1ccc2[nH]ncc2c1	TRPV1 agonist 91
C(#Cc1ccc(C#CCN2CCCC2)cc1)CN1CCCC1	TRPV1 potentiator inconclusive, D1 antagonist -32
Nc1cc2nc3ccccc3oc-2cc1=O	D1 agonist 33.0
Cc1cc(C)cc(OCCn2c(C3CC(=O)N(c4ccccc4Cl)C3)nc3ccccc32)c1 (stereo not given)	none
Cc1[nH]c2ccccc2c1/C=N/NC(=O)c1cc(-c2ccccc2)n[nH]1	none
Cc1ccc(S(=O)(=O)NCC(Nc2cccc(Cl)c2)c2ccccc2)cc1 (stereo not given)	none (no result: TRPV1 agonist, TRPV1 potentiator)
CN1CCC(N(C)C(=S)Nc2ccc(SC(F)F)cc2)CC1	D1 antagonist -34
Cc1nc2ccc(NC(=O)c3ccc(Br)o3)cc2s1	TRPV1 agonist inconclusive, D1 antagonist -31
CC(=O)N1N=C(c2ccc(Cl)cc2)OC1c1ccc(C(C)C)cc1 (stereo not given)	TRPV1 agonist inconclusive
CCN(CC)C(=O)Cn1cc(C(=O)C(=O)NCCc2ccc(S(N)(=O)=O)cc2)c2ccccc21	D1 antagonist -74.4
Oc1ccc(/C=C/c2ccc3cccc(O)c3n2)cc1Br	D1 agonist 37
CCOc1ccc(C(C)=O)cc1CSC(=N)N	none
O=C(c1ccc2c(c1)N(Cc1ccccc1F)C(=O)c1ccccc1S2=O)N1CCCCC1 (stereo not given)	none (no result: TRPV1 agonist, TRPV1 potentiator)
O=C(NCCCn1ccnc1)c1cn(-c2ccccc2)nc1-c1ccccc1	D1 antagonist -83
COc1ccc2nc3oc(C(=O)N4CCN(c5cc(C)ccc5C)CC4)cc3cc2c1	none (no result: TRPV1 agonist, TRPV1 potentiator)
CCc1cccc(NC(=O)c2coc(=O)c3ccccc23)c1	none (no result: TRPV1 agonist, TRPV1 potentiator)
COc1ccc(-c2cc(C(F)(F)F)c(C#N)c(SCC(=O)Nc3cccc(C)c3)n2)cc1	none (no result: TRPV1 agonist, TRPV1 potentiator)
CC1(C)CC(=O)C(C=Nc2cc(C(=O)c3ccccc3)ccc2N)=C(O)C1	D1 antagonist -45
NCCc1cnc[nH]1	D1 agonist 53.4!
CCOC(=O)c1cc(-c2ccccc2)n(CC(=O)Nc2ccc(CC)cc2)c1C	none (no result: TRPV1 agonist, TRPV1 potentiator)
N#Cc1cc2c(nc1SCC(=O)Nc1sc3c(c1C#N)CCC3)CCC2	D1 antagonist -42
Cc1ccc(O)c(NC(=S)NC(=O)Cc2ccc(Cl)cc2)c1	D1 antagonist -62, D1 agonist 96

Source: PubChem
